Among the data in PubChem BioAssay (NCI) are growth values, retold here.

This is part of a sample that, as a whole, favours compounds with a hit. Of some 83,000 tested, about 20% had one in any assay.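 Note: values are percent growth. 100 is the growth of untreated cells, values between 100 and 0 indicate rising inhibition; between -100 and 0 indicates cell death.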 A number with no mark means an inactive call. Calls of active or inactive are those of the source. How the source made its calls: active means growth percent below 10; inactive means the rest.

Holding throughout (test): NCI-60 one-dose screen, 48 h (100 = growth as untreated, 0 = no growth, -100 = all killed)
Holding throughout (settings): 10 µM unless noted

Test [1] deals with NCI-H23 lung.
Test [2] relates to NCI-H226 lung.
The subject of test [3] is NCI-H322M lung.
Test [4] concerns HOP-62 NSCLC.
The subject of test [5] is NCI-H460 lung.
The test system of test [6] is HOP-92 NSCLC.
The test system of test [7] is NCI-H522 lung.
Test [8] concerns A549/ATCC NSCLC.
In test [9] the test system is 786-0 renal.
In test [10] the test system is COLO 205 colon.
Test [11] concerns DU-145 prostate.
Test [12] deals with K-562 leukemia.
In test [13] the test system is MALME-3M melanoma.
The test system of test [14] is MDA-MB-231 breast.
Test [15] has as its system RXF 393 renal.
For test [16], the system named is SF-268 CNS.
In test [17] the test system is SF-295 CNS.
The subject of test [18] is SF-539 CNS.
Test [19] has as its system UACC-257 melanoma.
Test [20] deals with M14 melanoma.

With `CC(C(=O)O)n1c(O)c(C=Nc2cccnc2)sc1=S` (stereo not given), the growth was 99.1% in test [1]; 85.3% in test [2]; 93.1% in test [3]; 89.5% in test [4]; 100% in test [5]; 86% in test [6]. Besides, the growth in test [7] is 89.2%; in test [8], 92.4%; in test [9], 95.5%; in test [10], 107%; in [11] it was 97%; in test [12], 89%. In addition, the growth in [13] was 98.8%; in test [14], 86.3%; in test [15], 88.7%; in test [16], 87.7%; in [17], 101%; in test [18], 98.1%. The growth was 103% in [19] and 95.3% in test [20].

`C/C(=C(\c1ccc(OCCN2CCCCCC2)cc1)c1ccc(OC(=O)Cc2ccccc2)cc1)c1ccc(Cl)cc1`: the growth was 48.5% in test [1]; 91.2% in test [2]; 73.5% in test [3]; 7.91% (active) in test [4]; -60.1% (active) in test [5]; 49.5% in test [6]. The growth is 38.8% in [7]; 31.7% in [8]; -42% (active) in [9]; -79.7% (active) in test [10]; 62.3% in test [11]; -35.1% (active) in [12]. Besides, the growth was 22.6% in test [13]; 35.1% in test [14]; 21.1% in test [15]; 49% in test [16]; 3.77% (active) in [17]; 46.9% in [18]. Moreover, the growth in [19] was 5.81% (active); in test [20], -53.1% (active).

As to `C=CCCC(=O)N1C=CC(=O)[C@H](O)[C@@H]1/C=C/c1ccccc1`, the growth was 52.8% [100 µM] in test [1]; 26.8% [100 µM] in test [2]; 59% [100 µM] in test [3]; 35.3% [100 µM] in test [4]; 15.2% [100 µM] in test [5]; 70.6% [100 µM] in [6]. For the same compound, the growth in test [7] is 74.1% [100 µM]; in test [8] it was 52% [100 µM]; in test [9] it was 14.2% [100 µM]; in test [10], 34% [100 µM]; in test [11] it was 35.7% [100 µM]; in test [12], 26.3% [100 µM]. Further, the growth in [13] was 89.3% [100 µM]; in test [14], 52.3% [100 µM]; in test [15] it was 78.9% [100 µM]; in [16] it was 35.9% [100 µM]; in [17], 33.4% [100 µM]; in test [18], 19.2% [100 µM]. For the same compound, the results for the growth in test [19] and in test [20] were 64.9% [100 µM] and -19.8% [100 µM] (active), respectively.

`COc1ccc(-c2cc(-c3cc(OC)c(OC)c(OC)c3)c(C#N)c(=O)n2CCCCCC(=O)NO)cc1`: the growth was 97.3% in [1]; 92.2% in test [2]; 95.7% in test [3]; 102% in [4]; 96.6% in [5]; 88.5% in test [6]. Further, the growth in [7] was 89.5%; in test [8], 87.2%; in test [9] it was 101%; in [10], 120%; in test [11] it was 92.5%; in [12], 83%. For the same compound, the growth in test [13] is 97.8%; in test [14], 75.9%; in test [15] it was 92.9%; in test [16] it was 91.6%; in test [17], 91.2%; in [18], 90.4%. In addition, the growth in test [19] was 99.6%; in test [20], 99.5%.

Consider `O=C1NC(=C(Cl)Cl)/C(=N/S(=O)(=O)N2CCCCC2)N1`, for which the growth in test [1] was 53.9%; in [2] it was 89.5%; in test [3] it was 92.5%; in test [4] it was 62.1%; in test [5], 94.2%; in test [6], -81.8% (active). Moreover, the growth in [7] was -82.3% (active); in test [8], 93.4%; in test [9], 2.47% (active); in test [10], -84.5% (active); in test [11], 101%; in [12], -51.6% (active). The growth in [13] was -73.6% (active); in test [14], -6.69% (active); in [15] it was -39.8% (active); in [16], 28.3%; in [17], 110%; in test [18], 11.8%. In addition, the growth in test [19] is 39.3%; in test [20], 37.9%.

For the compound `O=C(Nc1ccccc1)c1sc(-c2ccccc2)cc1O`, the growth in test [1] is 83.3%; in test [2], 94.9%; in test [3], 96.9%; in test [4] it was 112%; in test [5], 92.5%; in [6], 77%. For the same compound, the growth is 85.3% in test [7]; 111% in test [8]; 101% in test [9]; 113% in test [10]; 106% in [11]; 82.6% in test [12]. Moreover, the growth in test [13] was 84.8%; in test [14] it was 105%; in test [15], 105%; in test [16], 98.1%; in test [17], 95.3%; in [18] it was 90.8%. Besides, the growth in test [19] is 128%; in test [20], 96.2%.

Turning to `COc1cc(-c2nc(SCCC(C)C)nc(N3CCOCC3)c2C#N)cc(OC)c1OC`, the growth was 74.2% in test [1]; 106% in test [2]; 91.2% in [3]; 28.6% in test [4]; 12.2% in test [5]; 81.9% in test [6]. Also, the growth is 65.8% in [7]; 22.4% in test [8]; 66% in test [9]; 63.8% in [10]; 41.6% in test [11]; 74.5% in test [12]. Moreover, the growth was 92.3% in [13]; 68.5% in test [14]; 101% in test [15]; 40.3% in [16]; 98.9% in test [17]; 55.5% in [18]. In addition, the values for the growth in test [19] and in test [20] were 95.8% and 96%, respectively.

`O=C1NC(=O)c2c1c1c3ccccc3[nH]c1c1oc3ccc(F)cc3c21`: the growth in test [1] was 61.9%; in [2], 54%; in test [3], 50.7%; in test [4], 64.8%; in [5], 52.9%; in [6] it was 70.1%. Besides, the growth is 50.4% in test [7]; 86% in test [8]; 90.3% in test [9]; 79.4% in test [10]; 77.4% in [11]; 78.4% in [12]. In addition, the growth was 48.6% in test [13]; 77.9% in test [14]; 69.1% in [15]; 79.5% in test [16]; 71% in test [17]; 64.3% in [18]. For the same compound, the growth in test [19] was 95.1%; in test [20], 45.1%.
